Results published in PubChem BioAssay.
Active and inactive are the calls of the source.

Columns and labels:
Albumin (Bos taurus) = Albumin (Bos taurus) (UniProt P02769); experiment: bovine serum albumin binders on microarray, profiling panel, artefact control for SMM control protein annotation, biochemical, small-molecule microarray, Alexa647 label, 635/667 nm fluorescence (AID 1118); conditions: BSA-A647 binding, fluorescence 635 nm, higher = more signal;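 also: score merges 667 nm emission intensity and signal-to-noise per printed compound spot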
Albumin (Bos taurus), sequence (P02769 whole entry, looked up): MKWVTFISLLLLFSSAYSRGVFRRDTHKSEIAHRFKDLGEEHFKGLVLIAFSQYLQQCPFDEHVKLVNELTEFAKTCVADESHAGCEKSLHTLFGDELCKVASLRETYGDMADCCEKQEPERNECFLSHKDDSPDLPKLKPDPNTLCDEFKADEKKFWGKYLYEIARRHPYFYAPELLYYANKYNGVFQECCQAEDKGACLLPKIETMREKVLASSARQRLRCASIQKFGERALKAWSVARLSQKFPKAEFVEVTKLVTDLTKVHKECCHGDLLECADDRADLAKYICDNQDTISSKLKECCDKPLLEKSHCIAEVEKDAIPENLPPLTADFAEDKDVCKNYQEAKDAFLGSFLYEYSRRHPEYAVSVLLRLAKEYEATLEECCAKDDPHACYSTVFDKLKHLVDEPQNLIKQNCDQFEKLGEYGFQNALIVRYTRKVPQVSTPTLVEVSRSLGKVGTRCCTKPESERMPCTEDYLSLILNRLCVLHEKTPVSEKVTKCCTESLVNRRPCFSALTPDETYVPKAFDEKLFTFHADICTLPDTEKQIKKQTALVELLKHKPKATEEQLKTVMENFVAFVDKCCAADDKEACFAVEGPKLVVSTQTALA

[1] = small-molecule microarray binders of probe aXIP, primary screen, biochemical, NeuroSMM set, 635/667 nm fluorescence (AID 1119); conditions: higher = more signal, called active from +8 up or from −8 down;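 also: probe is the protein aXip251-270 applied at 1 µg/mL to compound-printed slides; binding of probe to printed compounds measured as 667 nm fluorescence plus signal to noise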
[2] = small-molecule binders of probe aNOTCH3, primary screen, biochemical, small-molecule microarray, 635/667 nm fluorescence (AID 1120); conditions: higher = more signal;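 also: probe is a biotin-tagged antibody raised against NOTCH3 rather than NOTCH3 protein; score merges spot fluorescence near 667 nm with spot signal to noise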
[3] = small-molecule binders of probe aNOTCH2, primary screen, biochemical, small-molecule microarray, 635/667 nm fluorescence (AID 1121); conditions: higher = more signal;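 also: score merges feature fluorescence read at 667 nm with its signal to noise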
[4] = molecular target: Carbonic anhydrase 2 (Homo sapiens) (UniProt P00918); experiment: CAII small-molecule binders, profiling panel, biochemical, small-molecule microarray, Alexa647-labelled CAII (AID 1122); conditions: CAII-A647 binding fluorescence, higher = more signal
[5] = COS7 lysate on small-molecule microarray, probe aHis, 635 nm (AID 1123); conditions: COS7 cell lysate, fluorescence, higher = more signal;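 also: z-score combines 667nm fluorescence intensity with signal-to-noise per printed compound spot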
[6] = compound binding in COS7 lysate, probe aLAP1, primary screen, cell lysate, small-molecule microarray (AID 1124); conditions: probe aLAP1, fluorescence, higher = more signal;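 also: lysate comes from COS7 cells expressing LAP1 and is applied at 0.3 µg/mL; score merges spot fluorescence near 667 nm with signal-to-noise over triplicate slides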
Sam68 (KHDRBS1) = experiment: Sam68 small-molecule binders, primary screen, biochemical, small-molecule microarray, 635 nm fluorescence (AID 1125); conditions: small-molecule microarray binding, higher = more signal;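 also: score merges 667 nm channel intensity with signal to noise over triplicate slides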
[7] = system: Chordin-like protein 2 (CHRDL2); experiment: CHRDL2 small-molecule binders, primary screen, biochemical, small-molecule microarray, 635 nm fluorescence (AID 1126); conditions: small-molecule microarray binding, fluorescence 635 nm; higher = more signal;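 also: printed compound slides probed with Chrdl2 protein at 4 µg/mL for 1 h at 4 C; score merges 667 nm emission intensity with signal to noise over three replicate slides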
[8] = molecular target: Concanavalin-A (Canavalia ensiformis) (UniProt P02866); experiment: ConA small-molecule binders, primary screen, artefact control for SMM control protein annotation, biochemical, small-molecule microarray, Alexa647 label, 635 nm (AID 1127); conditions: ConA-A647 binding fluorescence, higher = more signal;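 also: z combines 667 nm emission intensity with signal-to-noise across three replicate slides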
Concanavalin-A (Canavalia ensiformis), sequence (P02866 whole entry, looked up): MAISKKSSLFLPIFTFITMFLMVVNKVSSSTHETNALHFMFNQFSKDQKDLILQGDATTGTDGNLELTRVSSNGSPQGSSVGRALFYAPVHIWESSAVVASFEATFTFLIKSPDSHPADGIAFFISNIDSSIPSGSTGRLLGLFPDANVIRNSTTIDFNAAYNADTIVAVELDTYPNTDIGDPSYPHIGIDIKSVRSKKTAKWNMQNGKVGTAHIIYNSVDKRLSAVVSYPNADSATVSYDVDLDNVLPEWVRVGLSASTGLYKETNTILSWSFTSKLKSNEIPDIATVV

[9] = anti-His antibody binders, primary screen, artefact control for SMM control protein annotation, biochemical, small-molecule microarray, 635 nm fluorescence (AID 1128); conditions: anti-His Alexa647 antibody binding, higher = more signal;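 also: score merges feature fluorescence with signal-to-noise for each printed compound spot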
[10] = system: Human papillomavirus type 1a E7 protein (residues 1-88); experiment: HPV1a E7 small-molecule binders, primary screen, biochemical, small-molecule microarray, residues 1-88, 635 nm (AID 1129); conditions: small-molecule microarray binding, fluorescence 635 nm; higher = more signal
[11] = molecular target: Focal adhesion kinase 1 (Homo sapiens) (UniProt Q05397); experiment: small-molecule microarray binders of FAK, primary screen, biochemical, 635/667 nm fluorescence, BSA, DTT (AID 1130); conditions: PTK2 binding, 635 nm fluorescence, higher = more signal;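 also: composite of spot emission at 667 nm and signal to noise over triplicate slides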
Focal adhesion kinase 1 (Homo sapiens), sequence (Q05397 whole entry, looked up): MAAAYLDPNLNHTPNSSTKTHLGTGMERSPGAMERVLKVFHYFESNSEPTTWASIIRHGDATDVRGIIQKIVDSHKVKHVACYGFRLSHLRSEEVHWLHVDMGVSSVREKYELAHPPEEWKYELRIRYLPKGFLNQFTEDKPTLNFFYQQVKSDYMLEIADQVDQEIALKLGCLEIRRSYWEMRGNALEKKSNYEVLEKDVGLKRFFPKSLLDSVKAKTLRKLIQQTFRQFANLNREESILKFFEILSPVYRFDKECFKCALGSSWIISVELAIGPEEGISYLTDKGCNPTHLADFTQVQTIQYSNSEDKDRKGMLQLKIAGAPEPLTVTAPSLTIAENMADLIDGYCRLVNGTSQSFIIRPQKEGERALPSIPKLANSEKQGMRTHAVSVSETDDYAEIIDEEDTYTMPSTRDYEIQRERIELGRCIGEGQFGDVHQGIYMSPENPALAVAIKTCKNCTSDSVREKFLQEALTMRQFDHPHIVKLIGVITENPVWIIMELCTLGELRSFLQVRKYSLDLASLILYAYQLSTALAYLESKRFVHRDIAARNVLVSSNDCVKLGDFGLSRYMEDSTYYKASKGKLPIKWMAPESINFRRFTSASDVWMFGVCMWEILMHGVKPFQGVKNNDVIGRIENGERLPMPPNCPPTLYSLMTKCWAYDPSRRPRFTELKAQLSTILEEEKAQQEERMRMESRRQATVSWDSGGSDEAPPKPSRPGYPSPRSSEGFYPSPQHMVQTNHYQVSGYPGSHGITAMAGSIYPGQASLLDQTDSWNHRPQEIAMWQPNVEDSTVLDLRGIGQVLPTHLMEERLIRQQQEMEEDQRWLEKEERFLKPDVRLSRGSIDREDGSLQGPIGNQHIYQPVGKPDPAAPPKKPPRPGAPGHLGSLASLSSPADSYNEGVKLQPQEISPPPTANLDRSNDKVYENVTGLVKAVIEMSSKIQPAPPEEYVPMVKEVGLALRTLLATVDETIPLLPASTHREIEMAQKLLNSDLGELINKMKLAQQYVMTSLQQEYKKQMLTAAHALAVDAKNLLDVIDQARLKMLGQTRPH

[12] = system: Fibrinogen (Alexa647-labelled); experiment: fibrinogen binders on compound microarrays, profiling panel, artefact control for SMM control-protein annotation, biochemical, small-molecule microarray, 635/667 nm fluorescence (AID 1131); conditions: fibrinogen-A647 binding fluorescence, higher = more signal;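 also: z-score merges 667 nm fluorescence with per-spot signal-to-noise over triplicate slides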
[13] = molecular target: Follistatin (Homo sapiens) (UniProt P19883); experiment: follistatin binders on small-molecule microarrays, primary screen, biochemical, small-molecule microarray, 635/667 nm fluorescence (AID 1132); conditions: FST binding, 635 nm fluorescence, higher = more signal
Follistatin (Homo sapiens), sequence (P19883 whole entry, looked up): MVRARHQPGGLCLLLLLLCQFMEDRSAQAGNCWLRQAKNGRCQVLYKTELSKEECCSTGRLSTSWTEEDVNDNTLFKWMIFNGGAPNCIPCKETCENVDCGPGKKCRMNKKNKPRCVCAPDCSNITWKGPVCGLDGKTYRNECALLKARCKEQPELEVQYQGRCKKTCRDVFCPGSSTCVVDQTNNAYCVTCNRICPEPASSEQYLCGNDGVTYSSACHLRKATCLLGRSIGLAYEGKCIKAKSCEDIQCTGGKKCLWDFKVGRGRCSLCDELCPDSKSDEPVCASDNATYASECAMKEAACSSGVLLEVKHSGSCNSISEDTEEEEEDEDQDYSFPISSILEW

[14] = molecular target: Fibroblast growth factor 2 (Homo sapiens) (UniProt P09038); experiment: FGF2 binders on small-molecule microarrays, primary screen, biochemical, small-molecule microarray, 635/667 nm fluorescence (AID 1133); conditions: small-molecule microarray binding, FGF2, fluorescence 635/667; higher = more signal
Fibroblast growth factor 2 (Homo sapiens), sequence (P09038 whole entry, looked up): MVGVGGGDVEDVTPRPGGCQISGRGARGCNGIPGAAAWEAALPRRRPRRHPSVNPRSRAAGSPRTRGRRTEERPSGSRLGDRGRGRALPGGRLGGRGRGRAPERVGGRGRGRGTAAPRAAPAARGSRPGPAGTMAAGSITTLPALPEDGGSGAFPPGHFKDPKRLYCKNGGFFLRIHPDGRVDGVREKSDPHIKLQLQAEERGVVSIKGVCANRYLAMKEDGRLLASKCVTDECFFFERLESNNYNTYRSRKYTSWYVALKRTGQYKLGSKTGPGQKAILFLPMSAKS

[15] = mitochondrial membrane potential change in A549 cells, profiling panel, cell-based, JC-1 fluorescence, basal, 24 h, 100 nL (AID 1138); conditions: higher = more signal;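 also: A549 lung adenocarcinoma cells under basal conditions with no added stimulus; test concentration not given here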
Lefty1 = Lefty1 binders on small-molecule microarrays, primary screen, biochemical, small-molecule microarray, 635/667 nm fluorescence (AID 1139); conditions: small-molecule microarray binding, fluorescence 635/667; higher = more signal
[16] = system: wheat germ agglutinin (Triticum aestivum), Alexa647-labelled; experiment: wheat germ agglutinin binders on compound microarrays, profiling panel, artefact control for SMM control-protein annotation, biochemical, small-molecule microarray, 635/667 nm fluorescence (AID 1140); conditions: WGA-A647 binding, 635 nm fluorescence, higher = more signal;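 also: score merges 667 nm feature emission with signal to noise over triplicate slides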
[17] = molecular target: Luciferin 4-monooxygenase (Photinus pyralis) (UniProt P08659); experiment: firefly luciferase enzyme inhibitors, primary screen, biochemical, luminescence, purified enzyme, 2006 set (AID 1141); conditions: SteadyGlo luminescence, 30 min, higher = more signal, called active from +8 up or from −8 down;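 also: cell-free assay with purified firefly luciferase at 100 ng per well in PBS; test concentration not given here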
Luciferin 4-monooxygenase (Photinus pyralis), sequence (P08659 whole entry, looked up): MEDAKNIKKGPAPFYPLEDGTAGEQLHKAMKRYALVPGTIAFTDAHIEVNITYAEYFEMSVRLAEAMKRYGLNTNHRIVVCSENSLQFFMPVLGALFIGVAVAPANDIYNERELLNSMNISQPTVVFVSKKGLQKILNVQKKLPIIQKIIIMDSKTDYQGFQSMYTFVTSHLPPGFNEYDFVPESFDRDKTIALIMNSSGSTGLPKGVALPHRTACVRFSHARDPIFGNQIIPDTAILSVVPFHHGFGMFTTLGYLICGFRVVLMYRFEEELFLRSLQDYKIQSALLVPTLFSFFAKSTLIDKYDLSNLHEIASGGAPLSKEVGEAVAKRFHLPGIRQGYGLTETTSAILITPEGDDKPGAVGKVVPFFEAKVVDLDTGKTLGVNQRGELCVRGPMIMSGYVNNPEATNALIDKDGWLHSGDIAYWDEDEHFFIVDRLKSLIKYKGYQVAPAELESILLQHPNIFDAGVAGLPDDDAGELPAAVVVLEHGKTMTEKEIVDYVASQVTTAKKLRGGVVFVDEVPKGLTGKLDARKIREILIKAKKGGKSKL

Compound	composite z-score (Albumin (Bos taurus))	composite Z-score [1]	composite z-score [2]	composite z-score [3]	composite z-score [4]	composite z-score [5]	composite z-score [6]	composite z-score (Sam68 (KHDRBS1))	composite z-score [7]	composite z-score [8]	composite z-score [9]	composite z-score [10]	composite z-score [11]	composite z-score [12]	composite z-score [13]	composite z-score [14]	z-score [15]	composite z-score (Lefty1)	composite z-score [16]	z-score [17]
COCCOC(=O)N1C(=O)[C@@]2(c3cc(C#CCCO)ccc31)[C@H](c1ccc(OCCO)cc1)N1[C@H](c3ccccc3)[C@H](c3ccccc3)OC(=O)[C@H]1[C@@H]2C(=O)N1CCCCCCC1	-0.226	2.1 (inactive)	1.26	0.675	0.67	2.7	1.95	1.33	1.43	1.13	0.939	1.2	0.644	0.726	1.46	1.68	-0.901	1.33	1.32	-0.247 (inactive)
[N-]=[N+]=Nc1ccccc1C[C@@]1(C(=O)NCC(O)CO)N=C(c2ccc(OCCCO)cc2)O[C@@H]1c1ccccc1 (stereo not given in full)	0.579	-0.362 (inactive)	-0.152	0.0231	0.719	2.01	0.353	0.206	-1.26	0.446	-0.0048	1.2	0.206	0.54	-0.327	0.0559	1	-0.867	0.436	-2.44 (inactive)
O=C(NC1CC1)[C@@H]1c2ccccc2C(=O)N(CC23CC4CC(CC(C4)C2)C3)[C@H]1c1ccc(CO)cc1	0.654	-0.0662 (inactive)	0.183	-0.0495	0.388	2.18	0.99	1.31	1.16	1.16	1.17	1.12	0.476	0.919	1.44	1.28	0.0467	1.33	0.33	0.7 (inactive)
CCCNC(=O)[C@@]1(Sc2ccc(C)cc2)CC(=O)N(Cc2ccccc2Cl)[C@@H]1c1ccc(CO)cc1I	-0.266	-0.588 (inactive)	0.965	-0.0836	0.529	0.649	-0.0685	-0.169	-1.56	0.0737	0.977	-0.157	0.313	0.22	-0.328	-1.08	0.685	-0.896	0.202	0.718 (inactive)
C=CC1c2cc(O)c(OC)cc2CCN1C (stereo not given)	0.582	0.694 (inactive)	-0.136	-0.126	0.886	-0.0207	0.0879	-0.589	-0.644	-1.24	0.586	-1.39	-0.636	-0.934	-0.424	-0.475	-0.0592	-1.23	0.356	-0.0535 (inactive)
CCCC[C@H]1C[C@@H]1[C@@H]1N(C(C)=O)[C@H](c2cccc(OC)c2)CC12CC2	0.219	0.797 (inactive)	0.0026	0.0112	0.202	0.808	0.603	-0.658	-1	-0.745	-0.101	0.173	0.17	0.832	-0.631	-0.532	0.605	-0.613	0.133	2.15 (inactive)
C=CCOC(=O)[C@@H]1[C@H]2C(=O)O[C@H](c3ccccc3)[C@H](c3ccccc3)N2[C@H](c2ccc(OCCOC(=O)[C@H]3C[C@H]4C(=O)N5CCC[C@H]5C(=O)N4[C@H]3c3cccc(OCCO)c3)cc2)[C@@]12C(=O)Nc1ccc(I)cc12	-0.638	1.17 (inactive)	-0.0328	-0.0228	0.219	0.942	0.448	1.3	1.02	1.17	1.04	0.994	0.746	0.241	1.4	1.38	-1.32	1.44	0.555	0.0266 (inactive)
CC1CC/C=C\[C@H]2OC34C=CCN(C(C)(C)C)C(=O)[C@H]3N(CCCO)C(=O)[C@@H]4C2C(=O)O1 (stereo not given in full)	-1.53	0.398 (inactive)	-0.155	-0.164	0.916	0.386	0.71	-0.307	-0.286	-0.532	0.441	-0.137	-0.441	-0.735	-0.404	-0.685	0.0255	-0.842	-0.723	0.477 (inactive)
N#Cc1ccc(NN2C(C(O)C3CC=CCC3)C=CC3C(=O)N(c4ccccc4)C(=O)C32)cc1 (stereo not given)	1.03	-0.098 (inactive)	0.106	-0.0037	0.486	3.13	0.452	1.32	0.0572	1.14	0.118	1.28	0.534	1.02	0.46	1.05	0.0165	0.361	1.36	-0.852 (inactive)
CCN(CC)c1ccc(N2CC=CC34O[C@@H]5C=CCCOC(=O)C5[C@H]3C(=O)N(C(C)CO)[C@@H]4C2=O)cc1 (stereo not given in full)	0.653	0.195 (inactive)	0.102	-0.159	0.835	-0.806	0.385	-0.304	-0.0271	-0.361	1.72	0.649	0.339	-0.943	0.461	-0.199	0.337	0.399	0.329	-0.421 (inactive)
